Results taken from PubChem BioAssay AID589 (National Center for Advancing Translational Sciences (NCATS), 2007).
Out of some 59,000 compounds screened, about 6,200 (11%) were called active. About 9% were inconclusive and are not listed. This is one part of a sample in which actives are shown more often than they occur. Cut-off read from the data, not from the text of the source: active = max dye-equivalent concentration above about 10 nM; inconclusive = mostly about 1.1 nM to 9.6 nM; inactive = weaker than that.

assay: qHTS Assay for Spectroscopic Profiling in 4-MU Spectral Region; settings: compound autofluorescence, 340/450 nm, 4-MU equivalents; stronger effect = higher value
Description: NIH Molecular Libraries Screening Centers Network [MLSCN] NIH Chemical Genomics Center [NCGC] […] Occasionally, the artifactual effect may originate from the compounds own spectral or other biophysical properties which generally tend to track its assay concentration. Pre-screening/profiling the library with respect to the compounds spectral properties should help one exclude false positives early on. While the most informative fluorescent profiling data set is obtained by performing a full excitation and emission scan of each well by using a monochromator-based plate reader, such an approach is practical only on a very limited scale as scanning each well requires long time. An alternative approach, applied here, is to perform plate reader scans using selected excitation and emission wavelength pairs to generate a multidimensional relational database that correlates compound concentration and the respective relative fluorescence intensity at a given wavelength set. A standard curve of 4-methylumbelliferone (4-MU) present on each plate as six-point concentration series, was used to compute a normalized fluorescence response, termed dye-equivalent concentration, for each compound at each concentration.
NCGC Assay Protocol Summary: Buffer: 100 mM Tris buffer, pH 8.0 Dye standard plate: The wells in columns 1 through 4 of a Kalypsys polypropylene 1536-well compound plate were filled with standard solutions of fluorophore corresponding to the spectral region of interest. Solutions of 4-MU were placed in the following wells: A1, B1: 3 mM, A2, B2: 300 uM, A3, B3: 30 uM, A4, B4: zero (DMSO), C1, D1: 3 uM, C2, D2: 900 nM, C3, D3: 300 nM, C4, D4: zero (DMSO). Assay Steps: Six uL of buffer were dispensed to 1536-well Greiner black plates. Compounds and dye standards (23 nL) were transferred via Kalypsys PinTool. The plates were incubated for 15 min at room temperature, and then read on ViewLux (Perkin-Elmer) High-throughput CCD imager using 340 nm and 450 nm excitation and emission filter set. Keywords: NIH Roadmap, MLSCN, MLI, MLSMR, qHTS, NCGC, Fluorescent Profiling, 4MU, 4-MU

| Structure (SMILES) | max dye-equivalent concentration |
| --- | --- |
| COc1ccc(O)c(C(=O)c2cnc3onc(C(C)C)c3c2)c1 | inactive |
| N#CCSc1nc2ccccc2c(=O)n1-c1ccccc1 | inactive |
| CCOC(=O)c1sc(NC(=O)CSc2nnc(-c3ccco3)o2)c(C(=O)OCC)c1C | inactive |
| Cc1cc(OCC(=O)O)c(Cl)cc1Cl | inactive |
| C=CCNc1nnc(SCC(=O)N2CCCCC2)c2ccccc12 | 16 nM (active) |
| O=C1NC(c2ccncc2)Nc2sc3c(c21)CCCC3 (centres undefined) | 59 nM (active) |
| C=CCNc1nc(C)nc(OC)n1 | inactive |
| CCCCOC(=O)c1[nH]c(C)c(C(=O)OC)c1C | 360 nM (active) |
| O=C1CCCC2=C1C(c1cccs1)n1nc(SCc3ccccc3)nc1N2 (centres undefined) | 110 nM (active) |
| CC(C)(C)c1nc(NCC2CCCO2)c2nnn(Cc3ccccc3)c2n1 (centres undefined) | inactive |
| CCOC(=O)N1CCN(C(=O)c2n[nH]c(=O)c3ccccc23)CC1 | inactive |
| COc1ccc(-c2noc(CN(C)S(=O)(=O)c3ccc(C)cc3)n2)cc1 | inactive |
| CCOc1ccc(NC(=O)N2CCN(CC)CC2)cc1 | inactive |
| CCOC(=O)CSc1nc2c(c(=O)n(Cc3ccccc3Cl)c(=O)n2C)n1C | inactive |
| O=C(COc1cccc(-n2cnnn2)c1)NCCC1=CCCCC1 | inactive |
| Cn1c(=O)n(C)c(=O)n(CC(=O)N2CCCCC2)c1=O | inactive |
| CCN(CC)C(=O)c1sc(NC(=O)c2ccco2)c(C#N)c1C | inactive |
| CCOc1ccccc1C(=O)NCCCn1ccnc1 | inactive |
| Cc1nc2ccccc2c2oc(C(=O)NCC3CCCO3)cc12 (centres undefined) | 12 nM (active) |
| N#C/C=C1\Sc2ccccc2C(=O)N1CC(=O)N1CCN(S(=O)(=O)c2ccccc2)CC1 | 18 nM (active) |
| FC(F)(F)c1nnc2sc(-c3ccco3)nn12 | inactive |
| O=C(COc1ccccc1)N1CCc2ccccc2C1 | inactive |

| Structure (SMILES) | max dye-equivalent concentration |
| --- | --- |
| CN1CCc2[nH]nc(-c3n[nH]c4c3CN(C)CC4)c2C1 | inactive |
| CCOc1ccccc1NC(=O)CCN1CCN(S(=O)(=O)c2ccc(OC)cc2)CC1 | inactive |
| Cc1ccc(OCC(=O)Nc2ccc(-c3nc4ncccc4o3)cc2)cc1 | 25 nM (active) |
| O=C(CSc1nc2ccccc2o1)N1CCN(c2ccccc2)CC1 | inactive |
| CN(C)c1nc2n(c(=O)n1)CCO2 | inactive |
| Cc1nn(-c2ccccc2)c2[nH]c(C(F)(F)F)cc(=O)c12 | inactive |
| C[C@H](CCC(=O)NCC(=O)O)[C@H]1CC[C@H]2[C@H]3[C@@H](C[C@@H](O)[C@]12C)[C@]1(C)CC[C@H](O)C[C@@H]1C[C@@H]3O | inactive |
| Fc1ccc2nc(-c3ccccc3)nc(SCc3nnc(-c4ccccc4)o3)c2c1 | 29 nM (active) |
| CCn1c(COc2cccc(OC)c2)nnc1SCC(=O)N1CCOCC1 | inactive |
| COc1ccc(OCc2ccc(-c3nc4ccccc4c(=O)n3N)o2)cc1 | inactive |
| CN(C)CCCn1c(N)c(C#N)c2nc(C#N)c(C#N)nc21 | 730 nM (active) |
| Cc1cc(C)c(C)c(S(=O)(=O)Nc2ccc(O)cc2)c1C | inactive |
| O=C(Nc1ccc(-c2nnc(-c3ccccc3)o2)cc1)c1ccc(Br)o1 | 37 nM (active) |
| CN(C)C(=O)/N=N\C(=O)N(C)C | inactive |
| Cc1nc2ccccc2c(=O)n1CCCn1ccnc1 | inactive |
| CCCCOc1ccc(-c2nnc(-c3ccco3)o2)cc1 | inactive |
| Cc1noc(COc2ccccc2OCC(O)CNC(C)(C)C)n1 (centres undefined) | inactive |
| CCN(CC)C(=O)CSc1nnc(-c2cnccn2)n1-c1ccc(C)cc1 | inactive |
| O=C1[C@@H]2C(Cc3ccc(O)cc3)NC3(C(=O)Nc4ccc(F)cc43)[C@@H]2C(=O)N1c1ccc(F)cc1 (some centres undefined) | inactive |
| CN(C)C(=O)c1ccc(-c2cncnc2NC2CCNCC2)cc1 | inactive |
| CC(C)(O/N=C(\C(=O)N[C@@H]1C(=O)N2C(C(=O)[O-])=C(C[n+]3ccccc3)CS[C@@H]12)c1csc(N)n1)C(=O)O | inactive |
| FC(F)Oc1ccccc1C1CC(c2ccc(Br)s2)Nc2ncnn21 (centres undefined) | inactive |

| Structure (SMILES) | max dye-equivalent concentration |
| --- | --- |
| CC1(C)CC(=O)c2sc(N)nc2C1 | inactive |
| CCS(=O)(=O)NCCc1ccc(OC)c(OC)c1 | inactive |
| Cc1cc(C)c2c(n1)nn1c(-n3ccnc3)cc(C)nc21 | 240 nM (active) |
| O=C(CSC1=Nc2ccccc2C2=NC(c3ccccc3)C(=O)N12)NCC1CCCO1 (centres undefined) | 750 nM (active) |
| Cc1ccc(OCC(=O)Nc2ccc(-c3nnc(-c4ccco4)o3)cc2)cc1 | inactive |
| Cc1ccc(S(=O)(=O)N2CCC(C(=O)N[C@@H](C)C(=O)NCCc3ccccc3)CC2)cc1 | inactive |
| Cn1c(SCC(=O)Nc2cccc(NC(=O)c3cccs3)c2)nnc1-c1ccncc1 | inactive |
| COc1ccc(-c2ccnc(SCC(=O)N3CCOCC3)n2)cc1 | 110 nM (active) |
| CCOc1ccccc1Nc1nnc(SCC(=O)Nc2cc(C)on2)s1 | inactive |
| CC(=O)c1cccc(S(=O)(=O)N2CCC(n3nnc4cc(F)ccc43)CC2)c1 | inactive |
| CCCCOc1ccc(-c2ncc(C(=O)OCC)c(N)n2)cc1 | inactive |
| O=C(Nc1ccccc1-c1nnn(CC(=O)N2CCN(c3ccccc3)CC2)n1)c1cccs1 | inactive |
| CCn1c(COc2ccccc2)nnc1SCC(=O)Nc1ccc2c(c1)OCCO2 | inactive |
| NC1(C(=O)OCc2ccccc2)CCCC1 | inactive |
| Cc1c(NC(=O)C(C)OC(=O)c2cc3c4ccccc4n(C)c3s2)c(=O)n(-c2ccccc2)n1C (centres undefined) | 110 nM (active) |
| O=C(CC1Nc2ccccc2NC1=O)Nc1ccccc1 (centres undefined) | 89 nM (active) |
| COc1ccc(C(=O)n2nc(-c3ccc(Cl)cc3)nc2N)cc1OC | inactive |
| Cc1cc(C(=O)OCC(=O)NCc2ccco2)c(C)n1-c1ccccc1 | inactive |
| COc1ccc(OC)c(N=Cc2c(O)[nH]c3ccccc23)c1 | 59 nM (active) |
| COc1ccccc1NC(=O)C1=C(C)Nc2nnnn2C1c1cccc(Br)c1 (centres undefined) | inactive |
| CC(C)C(NC(=O)OCc1ccccc1)C(=O)OCC(=O)N1C(C)CCCC1C (centres undefined) | 37 nM (active) |
| COc1ccc(OC)c(NC(=O)CSc2nc(N)c(-c3ccccc3)c(=O)[nH]2)c1 | inactive |

| Structure (SMILES) | max dye-equivalent concentration |
| --- | --- |
| CSc1nc(N)c(C#N)c(-c2ccccc2Cl)c1C#N | inactive |
| COc1ccc(OCC(=O)N2CCN(C(=O)COc3ccccc3)CC2)cc1 | inactive |
| O=C(CC(Cc1ccccc1)C(=O)O)NCCc1ccc2c(c1)OCO2 (centres undefined) | inactive |
| O=C1CN(C(=O)COC(=O)C2CC(=O)N(Cc3ccco3)C2)c2ccccc2N1 (centres undefined) | inactive |
| CCOC(=O)c1csc(NC(=O)c2ccc(S(=O)(=O)N3CCCC3)cc2)n1 | inactive |
| c1ccc(CCN2CN=C(Nc3nc4ccccc4o3)NC2)cc1 | inactive |
| CCc1ccc(CCC(=O)Nc2ccc(S(N)(=O)=O)cc2)o1 | inactive |
| Fc1ccc2[nH]c3c(N4CCSCC4)ncnc3c2c1 | 47 nM (active) |
| CC1=C(C(=O)Nc2ccccc2)C(c2cccs2)C(C#N)=C(SCC#N)N1 (centres undefined) | inactive |
| COc1cccc2cc(C(C)N(CCCN3CCOCC3)C(=O)Nc3ccc(Cl)cc3)oc12 (centres undefined) | inactive |
| Cc1cc(O)ccc1-c1cnc2ccccc2n1 | inactive |
| C=CCn1c(CC(=O)Nc2cccc(OC)c2)nnc1SCC(=O)NC1CCCCC1 | inactive |
| O=C(Nc1nc2cc3c(cc2s1)OCCO3)c1cccc(S(=O)(=O)N2CCOCC2)c1 | 18 nM (active) |
| Cc1ccc(Cc2cncc(O)c2)cc1S(=O)(=O)O | inactive |
| CCc1cc(=O)oc2cc(C)cc(OC(C)C(=O)O)c12 (centres undefined) | 82 nM (active) |
| Cc1cc(N2C(=O)c3ccc(C(=O)NCc4ccccc4)cc3C2=O)no1 | inactive |
| CCS(=O)(=O)N1CCC(C(=O)N2CCN(c3ccccc3)CC2)CC1 | inactive |
| CCCOC(=O)Cc1c(O)c2ccccc2[nH]c1=O | inactive |
| Cc1cc(C)c2[nH]c(=O)c(C(c3nnnn3Cc3ccc4c(c3)OCO4)N3CCCC3)cc2c1 (centres undefined) | inactive |
| O=C1c2ccccc2C(=O)N1CCc1nn[nH]n1 | inactive |
| Cc1nnc(NC2=NCCCCC2)o1 | inactive |
| COc1ccccc1CNC(=O)CCn1c(=O)sc2ccccc21 | inactive |

| Structure (SMILES) | max dye-equivalent concentration |
| --- | --- |
| O=c1[nH]nc(Cc2ccccn2)c2ccccc12 | inactive |
| CCOc1ccc(C(C)C)cc1S(=O)(=O)n1nc(C)cc1C | inactive |
| Nn1c(SCC(=O)NC(=O)NC2CCCC2)nnc1-c1ccccc1F | inactive |
| COc1ccc(S(=O)(=O)Nc2c(C)n(C)n(-c3ccccc3)c2=O)cc1 | inactive |
| CCn1c(SCC(=O)Nc2cc(C)ccc2C)nnc1-c1cnccn1 | inactive |
| O=S(=O)(O)c1nc2ccccc2n1Cc1ccc(Cl)cc1 | inactive |
| O=C(NCCCNC(=O)NC1CCCCC1)NC1CCCCC1 | inactive |
| CC(=O)c1cccc(NC(=O)N2CCCC2C(=O)NCCC(C)C)c1 (centres undefined) | inactive |
| COc1cc(OC)cc(-c2nc3nc(C)c(CCC(=O)NCc4ccco4)c(C)n3n2)c1 | inactive |
| CCOc1ccc2nc(N3CCCN(C(=O)Nc4ccccc4C)CC3)c(C#N)cc2c1 | 16 nM (active) |
| c1ccc(-c2oc3ncnc(N4CCOCC4)c3c2-c2ccccc2)cc1 | 11 nM (active) |
| Cc1ccsc1C(=O)OCC(=O)c1cc2ccccc2o1 | inactive |
| O=C(Nc1nc2ccc(S(=O)(=O)N3CCCC3)cc2s1)C1CCCO1 (centres undefined) | inactive |
| CCCNS(=O)(=O)c1ccc2c(c1)CCCN2C(C)=O | inactive |
| O=C(c1ccc2c(c1)OCCO2)C1CCN(S(=O)(=O)c2cccc(F)c2)CC1 | 12 nM (active) |
| COc1ccc(Cl)cc1S(=O)(=O)Nc1cccc(C(=O)O)c1 | inactive |
| Cc1ccc(C(=O)NCC(=O)O)cc1S(=O)(=O)N1CCCCC1 | inactive |
| C/C(O)=C\c1nc(=O)c2c(C)cc(C)nc2n1-c1ccccc1 | 43 nM (active) |
| CCOC(=O)c1[nH]c2ccccc2c1N=C(C)N(CC)CC | inactive |
| Cc1oc2nc(SCC(=O)NCc3cccnc3)nc(N)c2c1C | inactive |
| Cc1ccc(C(=O)CSc2nnc(Cn3nnc4ccccc43)n2C)cc1 | inactive |
